# pAkt inh: blocks phosphorylation of Akt; Neuro2A IGF-stimulated pAkt S473 HTRF, 20 min; active compounds read low; activity change, % for hits at 50 µM; 0.32% of 360,000 active; in the data active = activity change below about -80%; inconclusive = mostly about -51% to -80%
#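 Neuro2A cells in DMEM with 0.5% FBS, overnight at 37 deg C, given compound at single 50 µM final, then IGF (6 nM final) for 20 min at 37 deg C. Lysed; phospho-Akt Ser473 by HTRF after 24 h, 665/615 ratio.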
# CtBP-E1A blk: inhibitors of CtBP/E1A interaction; AlphaScreen GST-E1A/His-CtBP binding, 1536-well; active compounds read low; activity change, % (test concentration not listed); 0.49% of 340,000 active; AID 651724
#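 GST-E1A and His-tagged CtBP (125 nM each as 5X stock) were preincubated with pin-transferred compound for 2 h at 37 °C in the dark, then glutathione donor and nickel acceptor beads were added for 1 h before AlphaScreen reading.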
# PI4K2A inh: blocks human PI4K2A kinase activity. purified PI4K2A, ADP-Glo luminescence, 1 h; active compounds read low. activity change, negative = inhibition, % at 76.9 µM. 0.13% of 420,000 active; in the data active = activity change below about -50%; inconclusive = mostly about -30% to -49%;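 also: -100% = wells without enzyme as full effect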
#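 In this quantitative HTS, ADP production by PI4K2A was quantified luminescently after 1 h at ambient temperature; 100 microM adenosine served as plate-quality control.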
# Six1-Eya2 inh: Six1/Eya2 interaction inhibition | activity change, % (concentration not given with the values) | Q15475+O00167 | 0.56% of 360,000 active | AlphaScreen GST-Six1/His-Eya2 binding, biochemical; active compounds read low
#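 GST-Six1 + His-Eya2 (5X stock: 250/500 nM); Tris pH 8.0, 300 mM NaCl, 0.05% BSA, 0.02% Tween 20; GSH donor/Ni acceptor beads; 1 h 37 °C dark; AlphaScreen readout.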
# PI5P4K alpha inh: PI5P4K alpha (human) kinase inhibition; AID 652105; max response, %; PI5P4Kalpha enzyme, ADP-Glo luminescence, 60 min; active compounds read low; P48426; 1.2% of 330,000 active; active = max response of -50% or lower; inconclusive = between -30% and -50%; inactive = -30% or higher; also: value at the top dose of about 77 µM
# Target sequence (P48426 whole entry, looked up): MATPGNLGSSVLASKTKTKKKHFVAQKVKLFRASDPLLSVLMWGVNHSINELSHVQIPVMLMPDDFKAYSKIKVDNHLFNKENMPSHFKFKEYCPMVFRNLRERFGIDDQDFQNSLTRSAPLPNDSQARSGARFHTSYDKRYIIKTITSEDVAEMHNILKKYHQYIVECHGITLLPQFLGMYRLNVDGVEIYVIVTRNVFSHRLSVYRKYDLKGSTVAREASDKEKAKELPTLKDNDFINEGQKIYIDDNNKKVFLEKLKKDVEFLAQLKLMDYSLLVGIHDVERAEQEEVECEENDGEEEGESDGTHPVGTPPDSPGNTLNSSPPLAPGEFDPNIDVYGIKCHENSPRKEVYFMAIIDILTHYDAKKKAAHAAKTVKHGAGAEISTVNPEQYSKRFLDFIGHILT
#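 Quantitative HTS of the MLSMR library against PI5P4Kalpha with substrate. ATP added last at 5 microM final; room temperature, 60 minutes. Remaining ATP depleted, ADP converted and read as luminescence.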
# The depositor's hits bear a star; i = inactive; ? = inconclusive; · = no result shown. An excerpt weighted towards active compounds, which were near 1.8% of everything screened. Rule as the data show it, unless noted: active = activity change below about -65%; inconclusive = mostly about -30% to -63%; inactive = weaker than that. Unless noted, % is scaled to controls: 0 for no effect and ±100 for the full control effect.
SMILES,pAkt inh,CtBP-E1A blk,PI4K2A inh,Six1-Eya2 inh,PI5P4K alpha inh
O=C1NC(=S)S/C1=C/c1ccc(N2CCOCC2)o1,i,-27,-12,?,-53*
Clc1ccc2c(N/N=C/c3cccc(Br)c3)ccnc2c1,i,-6,-2,0,-69*
COC(=O)c1ccccc1NC(=O)c1cc[n+](C)cc1,i,26,-4,26,-1
COc1ccc2c(c1)Cc1sc(NC(=O)c3cccc(C)c3)nc1-2,·,·,-54*,·,·
O=S(=O)(Nc1cccc2cccnc12)c1ccccc1,i,-84*,-2,-66*,2
O=C1NC(c2ccc(Cl)c([N+](=O)[O-])c2)Nc2ccccc21 (configuration not stated),i,-3,-3,0,4
CCCCCCOc1ccc(/C(C)=N/NC2=NCCN2)cc1,i,·,0,2,-10
O=c1[nH]c2ccc(Cl)cc2c(-c2ccccc2)c1CN1CCOCC1,i,-81*,-3,-73*,·
CN(C)c1cc(Cl)c2nonc2c1N,i,?,-57*,?,-10
O=C(Nc1ccc(Cl)c(Cl)c1)c1ccc(Cl)c(Cl)c1,i,·,0,7,18
COc1ccc(C)cc1-n1c(SCC(=O)Nc2cccc(C(=O)O)c2)nc2ccccc2c1=O,i,-8,8,-4,-81*
Cc1cc(N(C)C)ccc1N=Nc1ccc2ncccc2c1,i,·,-9,-83*,13
COC(=O)c1nn(C23CC4CC(CC(C4)C2)C3)c2c1C(=O)N(c1ccc(Br)cc1)C2=O,i,2,-6,4,-8
CC1=NN(c2ccccc2)C(=O)C1C(=S)SC1CC(=O)NC1=O (configuration not stated),i,-23,-15,?,?
CCc1cccc2c1NC(=O)[C@]21[C@@H]2C(=O)N(Cc3ccccc3)C(=O)[C@@H]2[C@@H]2CCCN21,i,-4,2,-4,-52*
CCOc1cc(/C=C2\C(=N)N3N=C(S(=O)(=O)CC)SC3=NC2=O)ccc1OC(=O)c1ccco1,·,·,-11,-26,?
CC(C)CCn1nnnc1C(c1ccccc1)N1CCN(C)CC1 (configuration not stated),i,7,-12,-3,-1
COc1cc2cc3c(N)c(C(=O)Nc4sc(C)c(C)c4C#N)sc3nc2cc1OC,i,?,-50*,?,·
COCC(=O)OCC(=O)N1N=C(c2ccc(Cl)cc2)CC1c1ccco1 (configuration not stated),i,-1,-7,0,8
COc1ccc(-n2c(SC)nc(O)c(Cc3ccccc3)c2=O)cc1,·,-4,5,0,·
CCOc1ccc(Nc2cc3n(c(=O)n2)CCc2cc(OC)c(OC)cc2-3)cc1,i,-5,-6,-84*,-24
O=C(/C=C/c1ccco1)N1CCN(c2ncccn2)CC1,i,5,-1,-1,2
O=[N+]([O-])c1cc2oc3c(c2c(C=NCc2ccccc2)c1O)CCCC3,i,3,-5,-16,-50*
COc1ccc2c(c1)cc(C(=O)N[C@H](C(=O)N1CCC[C@H]1C(=O)O)C(C)C)n2C,i,7,1,1,-5
COc1ccc(NC(=O)/C(C#N)=C\c2ccc(-c3cccc(C(=O)O)c3C)o2)cc1,i,-17,11,-22,-20
CC(C)(C)OC(=O)[C@H](CCCCN)NC(=O)c1[nH]cnc1C(=O)N[C@@H](Cc1ccccc1)C(=O)OCc1ccccc1,i,-9,3,-9,-2
O=c1cc(O)c2sc(Nc3ccc(F)c(Cl)c3)nc2[nH]1,i,1,-2,-7,-69*
O=C(O)Cc1ccc(N=Nc2c(O)c(C(=O)O)cc3ccccc23)cc1,i,-11,-6,?,-73*
CCn1c(CN2CCC(C)CC2)nc2cc(NC(=O)c3cccc([N+](=O)[O-])c3)ccc21,·,·,5,·,·
COc1ccccc1C(=O)Nc1nc2ccccc2s1,i,-2,-71*,4,?

# High-throughput results: PubChem BioAssay, National Center for Advancing Translational Sciences (NCATS)
